# Key:
# [1] = target: T1, Ephrin type-B receptor 2 (Homo sapiens) (UniProt P29323); details: at 1 µM
# T1 sequence (whole entry): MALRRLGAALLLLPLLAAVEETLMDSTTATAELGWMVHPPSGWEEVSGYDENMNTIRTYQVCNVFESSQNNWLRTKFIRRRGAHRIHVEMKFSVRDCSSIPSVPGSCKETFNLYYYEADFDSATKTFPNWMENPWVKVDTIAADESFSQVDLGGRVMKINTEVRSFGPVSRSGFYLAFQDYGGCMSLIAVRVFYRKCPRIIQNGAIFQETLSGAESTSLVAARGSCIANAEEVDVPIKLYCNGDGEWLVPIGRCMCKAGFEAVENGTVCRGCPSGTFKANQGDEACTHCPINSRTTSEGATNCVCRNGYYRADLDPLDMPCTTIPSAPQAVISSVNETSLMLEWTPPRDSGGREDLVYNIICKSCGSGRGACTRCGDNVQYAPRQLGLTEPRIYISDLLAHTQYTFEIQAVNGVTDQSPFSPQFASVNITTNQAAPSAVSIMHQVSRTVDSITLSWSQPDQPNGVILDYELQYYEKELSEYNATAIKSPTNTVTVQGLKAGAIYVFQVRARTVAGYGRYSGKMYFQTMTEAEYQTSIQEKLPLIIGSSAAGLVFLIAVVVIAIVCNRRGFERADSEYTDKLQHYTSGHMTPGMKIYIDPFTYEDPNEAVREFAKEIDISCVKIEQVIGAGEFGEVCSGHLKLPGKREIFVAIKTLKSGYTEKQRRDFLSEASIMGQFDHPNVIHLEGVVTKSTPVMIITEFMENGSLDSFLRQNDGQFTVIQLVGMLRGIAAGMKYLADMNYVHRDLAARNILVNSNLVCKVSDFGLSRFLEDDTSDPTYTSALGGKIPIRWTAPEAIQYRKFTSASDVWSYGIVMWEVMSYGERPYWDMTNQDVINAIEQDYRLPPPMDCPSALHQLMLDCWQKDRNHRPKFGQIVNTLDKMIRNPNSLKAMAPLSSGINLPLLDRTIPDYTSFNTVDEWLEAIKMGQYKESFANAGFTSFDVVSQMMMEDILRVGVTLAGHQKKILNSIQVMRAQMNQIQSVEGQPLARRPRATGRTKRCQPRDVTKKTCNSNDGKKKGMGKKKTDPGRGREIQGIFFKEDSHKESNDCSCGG
# [2] = target: T2, Ephrin type-B receptor 3 (Homo sapiens) (UniProt P54753); details: at 0.1 µM
# T2 sequence (whole entry): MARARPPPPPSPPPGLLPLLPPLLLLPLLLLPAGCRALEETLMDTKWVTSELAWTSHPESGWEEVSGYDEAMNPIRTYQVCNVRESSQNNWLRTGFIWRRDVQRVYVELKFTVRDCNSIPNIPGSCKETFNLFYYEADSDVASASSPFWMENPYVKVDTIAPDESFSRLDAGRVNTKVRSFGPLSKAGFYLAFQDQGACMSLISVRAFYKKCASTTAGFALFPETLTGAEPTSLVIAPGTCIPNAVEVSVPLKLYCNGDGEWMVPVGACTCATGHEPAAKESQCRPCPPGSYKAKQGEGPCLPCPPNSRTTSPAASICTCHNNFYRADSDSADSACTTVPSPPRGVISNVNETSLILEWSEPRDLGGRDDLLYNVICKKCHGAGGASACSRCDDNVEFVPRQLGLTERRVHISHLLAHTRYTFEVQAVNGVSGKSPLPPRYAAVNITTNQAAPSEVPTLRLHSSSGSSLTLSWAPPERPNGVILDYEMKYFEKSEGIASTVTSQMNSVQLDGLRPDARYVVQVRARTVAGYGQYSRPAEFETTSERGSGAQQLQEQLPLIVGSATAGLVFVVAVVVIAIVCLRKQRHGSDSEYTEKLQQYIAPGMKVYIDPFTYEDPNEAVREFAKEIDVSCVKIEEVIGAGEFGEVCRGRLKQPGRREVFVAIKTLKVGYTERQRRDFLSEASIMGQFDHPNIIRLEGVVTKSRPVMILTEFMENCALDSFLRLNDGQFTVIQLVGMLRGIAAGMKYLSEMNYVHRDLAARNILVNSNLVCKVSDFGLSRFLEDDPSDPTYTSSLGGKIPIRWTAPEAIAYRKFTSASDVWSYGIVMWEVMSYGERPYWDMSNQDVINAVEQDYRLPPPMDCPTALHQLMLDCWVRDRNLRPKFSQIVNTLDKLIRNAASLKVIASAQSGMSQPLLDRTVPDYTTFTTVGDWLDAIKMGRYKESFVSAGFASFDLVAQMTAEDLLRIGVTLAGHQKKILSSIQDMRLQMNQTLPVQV
# [3] = target: T2, Ephrin type-B receptor 3 (Homo sapiens); details: at 1 µM
# [4] = target: T3, Ephrin type-B receptor 4 (Homo sapiens) (UniProt P54760); details: at 0.1 µM
# T3 sequence (whole entry): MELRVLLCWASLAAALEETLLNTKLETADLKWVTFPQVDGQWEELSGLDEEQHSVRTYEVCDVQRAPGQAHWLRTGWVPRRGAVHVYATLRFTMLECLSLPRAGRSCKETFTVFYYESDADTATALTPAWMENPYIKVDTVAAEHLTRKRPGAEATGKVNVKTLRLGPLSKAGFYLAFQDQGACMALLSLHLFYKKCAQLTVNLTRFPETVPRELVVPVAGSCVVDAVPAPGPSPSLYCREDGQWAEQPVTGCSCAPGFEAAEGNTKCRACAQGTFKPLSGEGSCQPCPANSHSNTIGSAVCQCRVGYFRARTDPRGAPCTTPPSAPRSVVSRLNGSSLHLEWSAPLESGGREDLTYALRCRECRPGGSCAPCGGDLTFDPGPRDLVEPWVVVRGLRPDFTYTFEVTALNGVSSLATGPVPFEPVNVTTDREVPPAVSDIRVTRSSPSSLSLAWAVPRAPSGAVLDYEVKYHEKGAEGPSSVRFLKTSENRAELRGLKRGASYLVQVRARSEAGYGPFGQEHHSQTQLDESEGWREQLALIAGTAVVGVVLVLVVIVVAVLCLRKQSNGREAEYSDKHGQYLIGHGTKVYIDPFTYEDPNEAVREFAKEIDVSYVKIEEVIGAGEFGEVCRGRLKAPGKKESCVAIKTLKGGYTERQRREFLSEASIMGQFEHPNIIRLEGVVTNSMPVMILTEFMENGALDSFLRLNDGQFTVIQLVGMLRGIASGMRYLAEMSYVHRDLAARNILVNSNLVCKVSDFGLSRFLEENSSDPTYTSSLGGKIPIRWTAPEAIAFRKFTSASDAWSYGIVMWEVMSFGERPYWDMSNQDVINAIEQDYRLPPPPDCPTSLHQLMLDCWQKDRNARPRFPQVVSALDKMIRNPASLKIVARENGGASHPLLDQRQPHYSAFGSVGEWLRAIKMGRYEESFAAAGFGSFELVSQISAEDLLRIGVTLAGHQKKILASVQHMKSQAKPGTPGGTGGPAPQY
# [5] = target: T3, Ephrin type-B receptor 4 (Homo sapiens); details: at 1 µM
# [6] = target: Receptor tyrosine-protein kinase erbB-2 (Homo sapiens) (UniProt P04626); details: at 0.1 µM
# Chain of Receptor tyrosine-protein kinase erbB-2 (Homo sapiens) (P04626 whole entry): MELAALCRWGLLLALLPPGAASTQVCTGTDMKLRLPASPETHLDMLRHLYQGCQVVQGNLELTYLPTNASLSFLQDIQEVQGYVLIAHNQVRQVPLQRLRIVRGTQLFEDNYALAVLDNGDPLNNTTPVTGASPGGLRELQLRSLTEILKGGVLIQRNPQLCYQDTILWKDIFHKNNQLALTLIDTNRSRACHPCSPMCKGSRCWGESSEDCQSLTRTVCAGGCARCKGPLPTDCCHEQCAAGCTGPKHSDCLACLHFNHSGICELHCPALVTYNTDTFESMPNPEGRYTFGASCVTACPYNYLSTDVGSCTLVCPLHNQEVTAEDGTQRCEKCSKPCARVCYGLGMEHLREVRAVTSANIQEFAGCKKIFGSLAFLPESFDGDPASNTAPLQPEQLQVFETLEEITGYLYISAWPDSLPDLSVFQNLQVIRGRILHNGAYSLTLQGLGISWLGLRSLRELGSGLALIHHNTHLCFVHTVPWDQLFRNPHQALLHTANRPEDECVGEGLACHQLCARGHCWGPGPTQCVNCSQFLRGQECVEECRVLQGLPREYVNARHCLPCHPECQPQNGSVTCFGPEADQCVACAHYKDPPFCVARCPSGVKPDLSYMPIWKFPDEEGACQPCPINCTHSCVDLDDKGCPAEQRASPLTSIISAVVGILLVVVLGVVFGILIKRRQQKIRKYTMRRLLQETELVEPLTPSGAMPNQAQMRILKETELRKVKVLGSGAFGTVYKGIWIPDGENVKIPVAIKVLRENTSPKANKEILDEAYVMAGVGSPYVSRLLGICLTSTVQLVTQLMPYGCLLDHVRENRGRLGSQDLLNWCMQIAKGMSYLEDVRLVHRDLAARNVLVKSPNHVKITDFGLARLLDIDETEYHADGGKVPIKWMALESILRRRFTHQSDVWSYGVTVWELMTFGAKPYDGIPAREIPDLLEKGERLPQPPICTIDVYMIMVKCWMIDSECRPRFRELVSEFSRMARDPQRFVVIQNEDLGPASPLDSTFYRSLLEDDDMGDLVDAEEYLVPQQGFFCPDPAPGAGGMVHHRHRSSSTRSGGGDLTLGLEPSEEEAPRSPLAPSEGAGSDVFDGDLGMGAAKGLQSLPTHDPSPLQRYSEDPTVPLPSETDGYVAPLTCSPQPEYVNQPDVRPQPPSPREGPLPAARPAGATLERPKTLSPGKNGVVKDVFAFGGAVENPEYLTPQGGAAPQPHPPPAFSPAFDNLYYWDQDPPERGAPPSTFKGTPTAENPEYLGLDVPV
# [7] = target: Receptor tyrosine-protein kinase erbB-2 (Homo sapiens) (UniProt P04626); details: at 1 µM
# [8] = target: Receptor tyrosine-protein kinase erbB-4 (Homo sapiens) (UniProt Q15303); details: at 0.1 µM
# Chain of Receptor tyrosine-protein kinase erbB-4 (Homo sapiens) (Q15303 whole entry): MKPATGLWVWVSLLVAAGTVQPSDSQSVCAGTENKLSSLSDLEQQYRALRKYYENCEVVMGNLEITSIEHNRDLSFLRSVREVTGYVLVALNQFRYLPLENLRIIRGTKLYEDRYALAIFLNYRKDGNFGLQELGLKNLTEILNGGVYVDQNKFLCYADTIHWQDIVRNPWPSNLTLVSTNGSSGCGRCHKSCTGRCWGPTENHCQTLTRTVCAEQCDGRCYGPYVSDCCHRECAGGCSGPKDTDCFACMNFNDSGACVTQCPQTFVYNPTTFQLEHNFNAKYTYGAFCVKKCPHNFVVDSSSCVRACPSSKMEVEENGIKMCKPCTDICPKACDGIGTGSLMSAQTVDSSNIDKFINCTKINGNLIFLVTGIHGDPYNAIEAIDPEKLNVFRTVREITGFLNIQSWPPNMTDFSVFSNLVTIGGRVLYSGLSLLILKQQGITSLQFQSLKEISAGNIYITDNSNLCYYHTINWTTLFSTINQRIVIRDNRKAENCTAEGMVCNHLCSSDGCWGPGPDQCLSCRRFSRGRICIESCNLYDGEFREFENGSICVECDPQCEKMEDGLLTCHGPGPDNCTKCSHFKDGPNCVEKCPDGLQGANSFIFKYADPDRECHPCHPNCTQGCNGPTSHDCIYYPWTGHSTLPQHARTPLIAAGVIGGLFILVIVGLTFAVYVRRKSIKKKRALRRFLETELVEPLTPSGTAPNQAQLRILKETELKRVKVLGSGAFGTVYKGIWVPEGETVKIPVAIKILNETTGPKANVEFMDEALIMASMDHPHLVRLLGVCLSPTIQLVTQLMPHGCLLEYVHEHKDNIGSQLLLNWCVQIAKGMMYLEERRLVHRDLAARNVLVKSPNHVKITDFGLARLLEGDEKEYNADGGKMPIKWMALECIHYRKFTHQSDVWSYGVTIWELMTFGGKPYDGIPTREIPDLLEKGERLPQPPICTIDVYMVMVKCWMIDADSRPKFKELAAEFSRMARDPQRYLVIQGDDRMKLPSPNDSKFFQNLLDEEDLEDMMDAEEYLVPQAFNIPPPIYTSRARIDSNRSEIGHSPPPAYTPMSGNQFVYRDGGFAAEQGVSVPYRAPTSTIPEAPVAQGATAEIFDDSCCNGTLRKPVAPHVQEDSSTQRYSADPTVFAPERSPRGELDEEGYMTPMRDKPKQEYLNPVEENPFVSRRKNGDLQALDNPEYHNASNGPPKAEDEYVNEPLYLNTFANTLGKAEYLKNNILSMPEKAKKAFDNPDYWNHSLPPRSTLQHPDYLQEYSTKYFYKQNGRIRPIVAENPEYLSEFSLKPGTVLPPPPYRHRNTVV
# [9] = target: Receptor tyrosine-protein kinase erbB-4 (Homo sapiens) (UniProt Q15303); details: at 1 µM
# [10] = target: Tyrosine-protein kinase Fer (Homo sapiens) (UniProt P16591); details: at 0.1 µM
# [11] = target: Tyrosine-protein kinase Fer (Homo sapiens) (UniProt P16591); details: at 1 µM
# [12] = target: Tyrosine-protein kinase Fes/Fps (Homo sapiens) (UniProt P07332); details: at 0.1 µM
# Chain of Tyrosine-protein kinase Fes/Fps (Homo sapiens) (P07332 whole entry): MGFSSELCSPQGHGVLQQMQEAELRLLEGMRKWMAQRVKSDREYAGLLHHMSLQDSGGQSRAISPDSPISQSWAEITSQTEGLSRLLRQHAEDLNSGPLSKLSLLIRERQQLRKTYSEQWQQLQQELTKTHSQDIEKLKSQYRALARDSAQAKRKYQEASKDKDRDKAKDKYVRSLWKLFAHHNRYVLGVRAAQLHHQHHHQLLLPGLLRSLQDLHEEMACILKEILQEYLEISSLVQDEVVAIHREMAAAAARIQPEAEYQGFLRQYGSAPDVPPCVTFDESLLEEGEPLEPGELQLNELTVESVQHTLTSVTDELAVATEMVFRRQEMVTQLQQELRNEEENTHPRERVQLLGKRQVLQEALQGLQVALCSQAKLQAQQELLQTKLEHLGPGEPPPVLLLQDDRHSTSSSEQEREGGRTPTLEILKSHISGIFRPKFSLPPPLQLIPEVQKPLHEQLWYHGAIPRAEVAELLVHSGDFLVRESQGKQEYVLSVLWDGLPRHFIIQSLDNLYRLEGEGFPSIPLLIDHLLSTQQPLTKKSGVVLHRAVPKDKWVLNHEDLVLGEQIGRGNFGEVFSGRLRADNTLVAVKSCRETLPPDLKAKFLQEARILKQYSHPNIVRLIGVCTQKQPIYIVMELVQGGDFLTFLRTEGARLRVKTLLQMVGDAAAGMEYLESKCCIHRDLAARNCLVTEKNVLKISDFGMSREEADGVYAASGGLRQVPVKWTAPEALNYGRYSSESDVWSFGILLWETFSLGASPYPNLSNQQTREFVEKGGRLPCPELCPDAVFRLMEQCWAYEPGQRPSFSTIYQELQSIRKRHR
# [13] = target: Tyrosine-protein kinase Fes/Fps (Homo sapiens) (UniProt P07332); details: at 1 µM
# [14] = target: Fibroblast growth factor receptor 1 (Homo sapiens) (UniProt P11362); details: at 0.1 µM
# [15] = target: Fibroblast growth factor receptor 1 (Homo sapiens) (UniProt P11362); details: at 1 µM
# [16] = target: Fibroblast growth factor receptor 2 (Homo sapiens) (UniProt P21802); details: at 0.1 µM
# Chain of Fibroblast growth factor receptor 2 (Homo sapiens) (P21802 22-821 limits assumed): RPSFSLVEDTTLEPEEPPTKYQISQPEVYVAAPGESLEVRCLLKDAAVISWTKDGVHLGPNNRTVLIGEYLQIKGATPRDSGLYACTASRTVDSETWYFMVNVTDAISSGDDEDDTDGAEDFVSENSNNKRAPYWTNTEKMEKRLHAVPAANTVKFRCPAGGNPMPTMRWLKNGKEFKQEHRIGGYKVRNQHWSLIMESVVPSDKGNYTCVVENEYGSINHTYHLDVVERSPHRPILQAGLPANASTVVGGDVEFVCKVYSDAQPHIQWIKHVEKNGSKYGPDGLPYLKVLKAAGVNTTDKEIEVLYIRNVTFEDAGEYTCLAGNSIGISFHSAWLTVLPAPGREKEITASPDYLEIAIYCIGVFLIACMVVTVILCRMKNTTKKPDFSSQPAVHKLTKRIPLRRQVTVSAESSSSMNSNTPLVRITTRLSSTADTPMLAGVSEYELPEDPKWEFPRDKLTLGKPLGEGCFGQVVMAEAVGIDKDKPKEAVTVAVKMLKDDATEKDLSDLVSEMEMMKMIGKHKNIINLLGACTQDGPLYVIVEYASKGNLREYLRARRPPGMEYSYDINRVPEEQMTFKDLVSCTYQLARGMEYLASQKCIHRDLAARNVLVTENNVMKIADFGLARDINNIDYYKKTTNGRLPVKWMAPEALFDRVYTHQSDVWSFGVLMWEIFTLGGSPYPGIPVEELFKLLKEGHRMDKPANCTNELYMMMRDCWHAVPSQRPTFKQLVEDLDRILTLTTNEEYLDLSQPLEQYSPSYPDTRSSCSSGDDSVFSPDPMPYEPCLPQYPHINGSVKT
# [17] = target: Fibroblast growth factor receptor 2 (Homo sapiens) (UniProt P21802); details: at 1 µM
# [18] = target: Fibroblast growth factor receptor 3 (Homo sapiens) (UniProt P22607); details: at 0.1 µM
# Chain of Fibroblast growth factor receptor 3 (Homo sapiens) (P22607 23-806 limits assumed): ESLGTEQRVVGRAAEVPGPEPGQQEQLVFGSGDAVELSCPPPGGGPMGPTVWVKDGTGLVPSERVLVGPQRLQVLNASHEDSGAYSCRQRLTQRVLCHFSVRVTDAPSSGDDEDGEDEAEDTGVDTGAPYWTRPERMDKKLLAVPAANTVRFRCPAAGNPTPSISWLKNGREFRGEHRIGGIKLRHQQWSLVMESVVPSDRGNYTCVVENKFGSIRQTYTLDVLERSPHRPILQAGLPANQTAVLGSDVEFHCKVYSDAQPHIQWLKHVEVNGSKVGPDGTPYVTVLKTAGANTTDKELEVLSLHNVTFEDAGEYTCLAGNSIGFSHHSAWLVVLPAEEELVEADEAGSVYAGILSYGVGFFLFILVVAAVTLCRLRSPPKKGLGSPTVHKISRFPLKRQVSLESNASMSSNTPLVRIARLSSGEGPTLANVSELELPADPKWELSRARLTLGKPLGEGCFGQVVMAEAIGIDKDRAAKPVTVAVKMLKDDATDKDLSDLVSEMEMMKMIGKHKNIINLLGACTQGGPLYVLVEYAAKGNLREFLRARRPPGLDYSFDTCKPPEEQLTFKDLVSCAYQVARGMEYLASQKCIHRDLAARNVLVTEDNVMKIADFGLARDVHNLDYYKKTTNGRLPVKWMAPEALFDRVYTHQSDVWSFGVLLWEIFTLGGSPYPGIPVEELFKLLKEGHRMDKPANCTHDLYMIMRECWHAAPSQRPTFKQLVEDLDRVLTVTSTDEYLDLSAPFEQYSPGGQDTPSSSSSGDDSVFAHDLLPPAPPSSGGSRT
# [19] = target: Fibroblast growth factor receptor 3 (Homo sapiens) (UniProt P22607); details: at 1 µM
# [20] = target: Fibroblast growth factor receptor 4 (Homo sapiens) (UniProt P22455); details: at 0.1 µM;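 also: values are mean percent inhibition of FGFR4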
SMILES,inhibition [1],inhibition [2],inhibition [3],inhibition [4],inhibition [5],inhibition [6],inhibition [7],inhibition [8],inhibition [9],inhibition [10],inhibition [11],inhibition [12],inhibition [13],inhibition [14],inhibition [15],inhibition [16],inhibition [17],inhibition [18],inhibition [19],inhibition [20]
N#Cc1cccc(Nc2nccc(-c3cnn4ncccc34)n2)c1,46.2%,4.19%,3.9%,5.63%,22.5%,1.23%,5.3%,8.57%,19.1%,9.92%,48.9%,7.07%,34.3%,4.73%,8.94%,7.31%,23.4%,9.72%,17.2%,-0.11%
N#Cc1c(NC(=O)c2ccccc2F)sc2c1CCCC2,-0.34%,3.63%,0.77%,-2.29%,0.07%,-3.55%,1.39%,-2.08%,0.66%,-1.19%,1.99%,-0.84%,-1.66%,-6.27%,-0.77%,-3.13%,-2.53%,-2.94%,-1.6%,1.12%
Cc1cc(O)cc(C)c1/C=C/c1cncc(C(=O)N(C)C)c1,22.5%,5.26%,5.69%,3.23%,7.53%,1.35%,-0.95%,9.24%,7.51%,3.43%,1.61%,1.75%,1.31%,1.31%,1.65%,4.82%,5.81%,3.74%,3.19%,-0.32%
CN(C)C(=O)O[C@@H]1CN[C@@H](C#Cc2cc3ncnc(Nc4ccc(OCc5cccc(F)c5)c(Cl)c4)c3s2)C1,-1.82%,2.5%,-1.81%,1.64%,3.64%,-1.37%,27.1%,107%,130%,0.75%,-0.72%,-0.22%,1.12%,-0.27%,1.69%,0.19%,4.88%,-0.96%,2.96%,-1.62%
Oc1cccc(-c2nc(-c3ccccc3)[nH]c2-c2ccncc2)c1,26.1%,9.06%,19.3%,6.41%,9.99%,4.55%,3.87%,12.6%,19.4%,3.43%,0.53%,2.34%,1.64%,1.95%,7.19%,4%,9.16%,4.28%,5.69%,1.36%
Cc1nc(-c2ccccc2)n2nc(NCCCN3CCOCC3)ncc12,7.29%,2.93%,3.76%,1.32%,4.69%,1.95%,5.51%,5.53%,11.3%,1.34%,2.98%,2.16%,3.03%,-1.62%,-3.57%,3.94%,11.8%,6.35%,4.45%,6.31%
Cc1cc(-c2ccccn2)cc(C)c1/C=C/c1cncc(-c2nn[nH]n2)c1,12.8%,2.22%,4.35%,1.86%,4.98%,-0.2%,8.13%,8.8%,21.3%,-0.04%,2.12%,3.53%,5.62%,1.35%,,4.22%,7.33%,5.34%,4.82%,2.42%
CC(C)c1ccc(Nc2nccc(-c3cnn4ncccc34)n2)cc1,14.4%,6.52%,2.55%,4.64%,2.76%,0.95%,3.22%,8.58%,11.6%,5.74%,16%,5.26%,25.5%,4.84%,4.17%,0.37%,7.86%,7.5%,6.25%,2.11%
CCn1c(-c2nonc2N)nc2ccc(F)cc21,12.6%,6.48%,4.6%,1.64%,1.12%,5.65%,14%,20.6%,20.7%,3.01%,7.92%,2.98%,2.83%,3.73%,10.2%,5.98%,4.55%,7.35%,5.83%,2.81%
Cc1ccc(Nc2ccnc(Nc3cccc(C(N)=O)c3)n2)cc1O,38.6%,0.29%,-0.39%,2.22%,29.1%,2.41%,5.7%,6.84%,20.2%,4.75%,23.4%,2.5%,10.7%,4.6%,34.8%,1.51%,26.6%,3.55%,18.4%,-3.61%
COc1cc(/C=N/Nc2ncnc3c2cnn3C(C)C)ccc1O,30.4%,2.7%,4.2%,3.42%,21.4%,1.13%,3.23%,3.96%,6.31%,2.02%,7.03%,1.26%,5.37%,-0.65%,2.77%,1.99%,7.97%,1.62%,7.76%,-8.41%
Cc1ccc2c(-c3ccnc(Nc4cccc(C(F)(F)F)c4)n3)c(-c3ccccc3)nn2n1,51.7%,3.61%,9.16%,7.62%,46.4%,5.37%,37.7%,40.4%,79%,-8.28%,43.3%,3.67%,5.17%,5.59%,8.78%,6.45%,9.52%,7.84%,6.97%,2.15%
COC(=O)c1ccc2c(c1)C(=Cc1cc(Br)c(O)c(Br)c1)C(=O)N2,7.02%,2.1%,3.26%,2.41%,3.68%,-0.98%,3.44%,3.22%,14.2%,-1.52%,7.48%,3.27%,4.01%,3.15%,6.87%,7.19%,8.86%,8.03%,5.51%,4.35%
COc1ccc2ncnc(Nc3ccc(OCc4ccccc4)cc3)c2c1,6.18%,4.29%,1.66%,2.58%,0.41%,1.73%,30.9%,56.2%,85.1%,-1.28%,4.76%,0.67%,1.33%,1.89%,-1.53%,1.22%,2.56%,1.63%,2.3%,1.47%

# — ChEMBL document CHEMBL1961873, “Compounds: GSK PKIS; Assays: Nanosyn kinase panel” (2012)
